Compound activity (PubChem BioAssay)
Most compounds without a hit are left out; they make up all but 1.6% or so of the library.
MLLE-PAM2 inh: blocks PAM2 peptide binding to the PABP1 MLLE domain; P11940; GST-MLLE / FITC-PAM2 fluorescence polarization; inhibition, % at 20 µM; actives 0.36% (n = 360,000); AID 588489; in the data active = inhibition above about 35%, passing the limit was not always enough;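 note: plate controls were DMSO wells with GST-MLLE for no effect and wells lacking GST-MLLE protein for full effect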
Target sequence (P11940 whole entry, looked up, the tested form may be a part): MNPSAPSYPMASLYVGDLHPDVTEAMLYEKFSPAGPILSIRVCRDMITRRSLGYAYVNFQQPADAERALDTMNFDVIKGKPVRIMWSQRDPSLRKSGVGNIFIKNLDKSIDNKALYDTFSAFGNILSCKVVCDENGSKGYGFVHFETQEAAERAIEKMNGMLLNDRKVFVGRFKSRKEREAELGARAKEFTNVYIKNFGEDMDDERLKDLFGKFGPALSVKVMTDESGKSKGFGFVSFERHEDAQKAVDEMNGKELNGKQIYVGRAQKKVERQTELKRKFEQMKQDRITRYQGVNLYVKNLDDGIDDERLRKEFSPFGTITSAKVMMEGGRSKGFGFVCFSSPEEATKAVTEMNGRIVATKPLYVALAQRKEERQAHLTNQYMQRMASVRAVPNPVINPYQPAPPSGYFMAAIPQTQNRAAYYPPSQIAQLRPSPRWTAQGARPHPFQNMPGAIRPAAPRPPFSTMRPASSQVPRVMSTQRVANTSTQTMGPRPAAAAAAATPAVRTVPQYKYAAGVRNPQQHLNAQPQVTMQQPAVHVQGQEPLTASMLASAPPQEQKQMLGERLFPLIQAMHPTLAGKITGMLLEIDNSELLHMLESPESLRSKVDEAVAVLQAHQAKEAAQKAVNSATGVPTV
PERK inh: inhibitors of human PERK kinase | inhibition, % at 5.6 µM | actives 0.17% (n = 220,000) | CHO PERK-DD fusion, SEAP luminescence translation reporter;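 active = inhibition above the mean inhibition of all tested compounds plus 3 SD, set separately per screening campaign, cut at about 2.9% in these data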;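 note: PERK kinase domain activated by AP20187 dimerizer at 100 nM; 0% = DMSO with dimerizer and 100% = rapamycin at 8.4 µM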
eIF4E 4G PPI: eIF4E/eIF4G interaction inhibition in translation initiation; inhibition, % at 21.7 µM; AID 782; P63073+Q04637; actives 0.37% (n = 220,000); TR-FRET eIF4E-eIF4GI(517-606) binding, 2 h;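 active = inhibition above about 30%, limit read from the data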;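 note: 0% = full FRET control wells and 100% = background wells lacking eIF4GI fragment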
PABP FP inh: blocks human PABP binding to poly(A) RNA. fluorescence polarization. calls only at 35 µM. actives 1% (n = 290,000). AID 2014;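 note: calls also rest on retests at 20 µM and on dose response follow-up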
eIF4H inh: inhibitors of RNA binding by human eIF4H. Q15056. eIF4H fluorescence polarization binding assay. inhibition, % at 35 µM. actives 0.94% (n = 290,000). AID 2012;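 note: calls also rest on retests at 20 µM and on dose response follow-up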
* marks the source's active call; other numbers are inactive results; [ ] = remark or other dose. Unless noted, the rule behind the calls is not given here.

Results for CCOC(=O)C1(CC2CC2)CCN(Cc2ccc(OC)cc2F)CC1 ?
MLLE-PAM2 inh: -7; PERK inh: 0; eIF4E 4G PPI: -5; PABP FP inh: inactive; eIF4H inh: 89*

Results for O=C(CCS(=O)(=O)c1ccc(Br)cc1)NCCc1ccccc1 ?
MLLE-PAM2 inh: 2; PABP FP inh: inactive; eIF4H inh: 82

Results for O=C(NNc1cc(N2CCOCC2)nc(N2CCOCC2)n1)C12CC3CC(CC(C3)C1)C2 ?
MLLE-PAM2 inh: -12; PERK inh: -1; eIF4E 4G PPI: -11; PABP FP inh: inactive; eIF4H inh: 6

What do the screens show for `C=CCNC(=O)Nc1ccc(F)cc1F`?
MLLE-PAM2 inh: -2; PERK inh: 3.4*; eIF4E 4G PPI: 1; PABP FP inh: inactive; eIF4H inh: 4

Results for CN1C(C)(C)CC(O)(C(=O)O)CC1(C)C ?
MLLE-PAM2 inh: 6

Results for NC(N)=N/N=C/c1ccc(OS(=O)(=O)c2ccccc2)cc1 ?
MLLE-PAM2 inh: -14; PERK inh: 1; eIF4E 4G PPI: 3; PABP FP inh: inactive; eIF4H inh: active

How did O=C(NCCc1ccc(Cl)cc1)C1CCCO1 (centres undefined) do in these assays?
MLLE-PAM2 inh: -9; PABP FP inh: inactive; eIF4H inh: 0

What do the screens show for `O=C(Cc1cccs1)NCc1ccccc1`?
MLLE-PAM2 inh: 8; PERK inh: 1; eIF4E 4G PPI: -1; PABP FP inh: inactive; eIF4H inh: 1

How did O=C(CSc1ccc(-c2cccnc2)nn1)c1ccc([N+](=O)[O-])cc1 do in these assays?
MLLE-PAM2 inh: 45*; PERK inh: -1; eIF4E 4G PPI: -1; PABP FP inh: inactive; eIF4H inh: 1

What do the screens show for `OCC1(CO)COC(CCc2ccccc2)=N1`?
MLLE-PAM2 inh: 1; PABP FP inh: inactive; eIF4H inh: -8

Results for CCc1ccc(OCC(=O)Nc2cccc3c2CCCC3)cc1 ?
MLLE-PAM2 inh: 4; PERK inh: 1; eIF4E 4G PPI: 0; PABP FP inh: active; eIF4H inh: inconclusive

Results for Fc1cc(F)cc(Nc2nc(Cl)nc(NC3CCCC3)n2)c1 ?
MLLE-PAM2 inh: -1

What do the screens show for `CC1=NN(c2ccc(C(=O)OC(C)C)cc2)C(=O)/C1=C\C=C\c1ccco1`?
MLLE-PAM2 inh: 12; PERK inh: 0; eIF4E 4G PPI: 0; PABP FP inh: inactive; eIF4H inh: 43

What do the screens show for `N=C1CCC(=N)c2c1c(O)c1ccccc1c2O`?
MLLE-PAM2 inh: 62; PERK inh: 1; eIF4E 4G PPI: 16; PABP FP inh: inconclusive; eIF4H inh: inconclusive

How did COc1ccc(C(C)=O)cc1CSc1ccc(S(=O)(=O)N2CCOCC2)cn1 do in these assays?
MLLE-PAM2 inh: 31

What do the screens show for `O=C(COc1ccccc1)NCc1ccco1`?
MLLE-PAM2 inh: 6

What do the screens show for `CCC12CCCN3CCC4(C(=C(C(=O)OC)C1)Nc1ccccc14)C32` (centres undefined)?
MLLE-PAM2 inh: -99; PERK inh: 0; eIF4E 4G PPI: -3; PABP FP inh: active; eIF4H inh: 17

How did CC(C)(C)c1ccc(S(=O)(=O)NC(=O)C2(C)CCN2C(=O)C2CC2)cc1 (centres undefined) do in these assays?
MLLE-PAM2 inh: 8

How did CCOC(=O)[C@H]1[C@H]2COc3ccc(Br)cc3[C@@H]2N2C(=O)CN(Cc3ccc(F)cc3)C(=O)[C@@]12C do in these assays?
MLLE-PAM2 inh: -7

What do the screens show for `O=C(O)c1cc(-c2ccco2)nn1-c1cccc(Cl)c1`?
MLLE-PAM2 inh: -22; PERK inh: 0; eIF4E 4G PPI: 29; PABP FP inh: active; eIF4H inh: 83

How did O=C(O)c1cc(-c2ccco2)nn1-c1ccc(Cl)cc1 do in these assays?
MLLE-PAM2 inh: -1; PERK inh: 1; eIF4E 4G PPI: 31*; PABP FP inh: inactive; eIF4H inh: 80

What do the screens show for `Oc1c(N=Nc2ccc(F)cc2)ccc2ccccc12`?
MLLE-PAM2 inh: -31; PABP FP inh: inactive; eIF4H inh: 50

What do the screens show for `Cc1cccc(-c2nc(=S)c3c(o2)CCCC3)c1`?
MLLE-PAM2 inh: 45*; PERK inh: 1; eIF4E 4G PPI: 1; PABP FP inh: inactive; eIF4H inh: -7

Results for CC(C)S(=O)(=O)C/C(N)=N/OC(=O)c1cc(Cl)cc(Cl)c1 ?
MLLE-PAM2 inh: -4; PERK inh: 0; eIF4E 4G PPI: 1; PABP FP inh: inactive; eIF4H inh: -7

What do the screens show for `COc1ccc(OC)c(NC(=O)c2ccc(-n3cccn3)nc2)c1`?
MLLE-PAM2 inh: -5; PERK inh: 2; eIF4E 4G PPI: -3; PABP FP inh: active; eIF4H inh: 106*

How did O=S(=O)(NCCc1ccc(F)cc1)c1ccc(F)cc1Br do in these assays?
MLLE-PAM2 inh: 2

Results for COc1ccccc1C(=O)N1CCCC(C)(C(=O)NS(=O)(=O)C2CC2)C1 (centres undefined) ?
MLLE-PAM2 inh: 9

Results for COc1ccc(NC2=NCC(=O)N2Cc2cccs2)cc1 ?
MLLE-PAM2 inh: 2; PERK inh: 0; eIF4E 4G PPI: 43*; PABP FP inh: inactive; eIF4H inh: -6

Results for CCOC(=O)c1ccc(NC(=O)CSc2nc(C)cc(=O)[nH]2)cc1 ?
MLLE-PAM2 inh: -7; PERK inh: 1; eIF4E 4G PPI: 19; PABP FP inh: active; eIF4H inh: 81*

How did COc1ccccc1/C=C/C=c1\sc2nc(=O)c(Cc3ccccc3)nn2c1=O do in these assays?
MLLE-PAM2 inh: -23; PERK inh: -1; eIF4E 4G PPI: 18; PABP FP inh: active; eIF4H inh: 65*

What do the screens show for `O=C(O)CCC(=O)Nc1ccc(N2CCCCC2)c(C(=O)O)c1`?
MLLE-PAM2 inh: 3; PERK inh: 2; eIF4E 4G PPI: 6; PABP FP inh: inactive; eIF4H inh: -3

How did COc1ccc(NC(=O)CCc2nnc3ccc(NCc4ccco4)nn23)cc1 do in these assays?
MLLE-PAM2 inh: 2; PABP FP inh: inactive; eIF4H inh: 2

Results for Cc1ccccc1Nc1nc(N)[nH]c(=O)c1N=O ?
MLLE-PAM2 inh: 45*
